IDH1 R132H inh: human IDH1 R132H inhibition; IDH1-R132H enzyme, NADPH consumption, diaphorase/resazurin fluorescence; Potency, µM (highest dose often 76.6 µM), for the others: at the highest dose activity change, negative = inhibition, actives largely listed as inhibitors; 0.093% of 390,000 active; also: potency is read from the fitted curve at half-maximal effect; % is scaled to controls: 0 for no effect and ±100 for the full control effect; nearly all actives have a fitted effect of over 65% in size
Target sequence (O75874 whole entry R132H, stated change not applied): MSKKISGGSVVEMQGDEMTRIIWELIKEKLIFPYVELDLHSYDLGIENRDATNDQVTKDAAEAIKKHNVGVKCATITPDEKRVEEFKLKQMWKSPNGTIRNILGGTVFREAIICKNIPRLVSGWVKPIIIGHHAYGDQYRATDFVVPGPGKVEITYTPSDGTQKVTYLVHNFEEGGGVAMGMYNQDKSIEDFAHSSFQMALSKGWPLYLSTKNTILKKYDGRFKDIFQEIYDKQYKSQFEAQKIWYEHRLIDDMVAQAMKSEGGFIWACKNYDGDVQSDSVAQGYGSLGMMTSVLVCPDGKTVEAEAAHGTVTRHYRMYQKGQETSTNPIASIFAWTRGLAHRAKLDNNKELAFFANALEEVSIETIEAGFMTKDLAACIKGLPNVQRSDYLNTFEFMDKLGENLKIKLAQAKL
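IDH1-R132H (0.5 ug/mL) preincubated 30 min with compound, then NADPH (0.016 mM) and alpha-KG (2 mM) added; 80 min at RT, pH 7.5. Remaining NADPH coupled via diaphorase/resazurin to fluorescence (540/590 nm); concentration-response curves normalized to no-enzyme control.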
TrxR1 inh-1: rat TrxR1 inhibition | O89049 | recombinant rTrxR1, NADPH fluorescence consumption, selenite substrate | Potency, µM (titrated, usually from 114 µM), without a hit: at the highest dose activity change, negative = inhibition, most hits filed as inhibitors | 1% of 390,000 active | AID 588453; also: potency is read from the fitted curve at half-maximal effect; % is scaled to controls: 0 for no effect and ±100 for the full control effect; nearly all actives have a fitted effect of over 65% in size
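Rat TrxR1 (90 nM in the dispensed reagent) was pre-reduced with 400 uM NADPH for 5 min at room temperature, then incubated with compound for 15 min. After 400 uM selenite was added, NADPH fluorescence (Ex 340/Em 450 nm) was followed for 8 min.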
Anesthetic bind: candidate novel general anesthetic via apoferritin binding; P02791; apoferritin/1-aminoanthracene competitive binding, fluorescence; Potency, µM (titrated, usually from 77.5 µM), inactives show top-dose activity change, negative = displacement, actives largely listed as inhibitors; 0.074% of 350,000 active; also: potency is read from the fitted curve at half-maximal effect; % is scaled to controls: 0 for no effect and ±100 for the full control effect; nearly all actives have a fitted effect of over 20% in size
Target sequence (P02791 2-175 limits assumed): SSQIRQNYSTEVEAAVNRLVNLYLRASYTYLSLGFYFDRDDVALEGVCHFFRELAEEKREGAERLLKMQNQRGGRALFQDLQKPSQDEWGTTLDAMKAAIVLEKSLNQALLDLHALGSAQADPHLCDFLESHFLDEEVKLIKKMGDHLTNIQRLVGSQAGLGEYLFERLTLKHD
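Apoferritin-based anesthetic binding model; compound displacement of fluorescent 1-AMA measured as endpoint fluorescence after 10 minutes at room temperature, scaled to free-ligand and complex controls.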
GRP78 ERSR act: ER stress response induction in glioma; U87-MG GRP78 promoter luciferase reporter, 16 h; Potency, µM, without a hit: at the highest dose activation, hits mostly activators; 0.02% of 420,000 active; AID 602332; also: potency is read from the fitted curve at half-maximal effect; series mostly up to about 76 µM; % of control where 0% means no effect; nearly all actives have a fitted effect of over 35% in size
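ERSR induction read as luciferase luminescence (Bright-Glo, 10 min at room temperature) in stably transfected human U87-MG glioma cells exposed to compounds for 16 h, using GRP78 as sensor.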
TrxR1 substrate: rat thioredoxin reductase 1 substrate activity; Potency, µM (top dose mostly 114 µM), without a hit: top-dose activity change, negative = substrate turnover; 0.01% of 390,000 active; AID 588456; purified TrxR1 substrate turnover, NADPH consumption readout; also: potency is read from the fitted curve at half-maximal effect; % is scaled to controls: 0 for no effect and ±100 for the full control effect; nearly all actives have a fitted effect of over 50% in size
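Rat TrxR1, dispensed at 90 nM, was prereduced with 400 uM NADPH (final) for 5 min at ~22 deg C, then incubated with compound 15 min before 400 uM selenite. A first-read NADPH fluorescence drop versus no-compound background flagged substrates.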
ALOX12 inh: ALOX12 (human) lipoxygenase inhibition. P18054. purified 12hLO, xylenol orange hydroperoxide absorbance. Potency, µM (doses to about 108 µM), without a hit: at the highest dose activity change, negative = inhibition, usual class: inhibitors. 1.1% of 580,000 active. AID 1671190; also: potency is read from the fitted curve at half-maximal effect; % is scaled to controls: 0 for no effect and ±100 for the full control effect
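Hydroperoxide product was detected by ferrous iron/xylenol orange as the 573 to 405 nm absorbance ratio. Arachidonic acid at 40 uM (final) was turned over for 30 min at room temperature by 150 nM human 12hLO, pH 7.0 Hepes buffer, after 15 min compound preincubation.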
GR counterassay: inhibits human glutathione reductase in TrxR1 counterassay; shares compounds with TrxR1 inh-1; purified GR, DTNB reduction absorbance 405 nm kinetic; activity change, negative = inhibition, % at 57.1 µM; 55 tested, under 10 active; AID 652020
TrxR1 inh-2: blocks rat thioredoxin reductase 1 in hit validation; Potency, µM, actives largely listed as inhibitors; 50% of 55 active; recombinant TrxR1, NADPH fluorescence consumption, selenite substrate; shares compounds with TrxR1 inh-1; AID 652023
TrxR1 insulin: TrxR1 inhibitors: insulin reduction mechanism-of-action test | shares compounds with TrxR1 inh-1 | TrxR1 Trx-coupled insulin reduction, NADPH absorbance 340 nm | 20% of 55 active | Potency, µM | AID 652037;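 active = compounds with a measured potency under 100 micromolar; inconclusive = filed, but no rule given; inactive = potency at or above that, or unmeasurable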
TrxR1 inh-3: rat thioredoxin reductase 1 inhibition, DTNB assay. purified TrxR1, DTNB reduction, A412. 90% of 55 active. shares compounds with TrxR1 inh-1. Potency, µM;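 active = a half-inhibiting concentration could be measured and was below 100 µM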
IDH1 autofl: interferes with resorufin fluorescence in IDH1 counter-screen; 750 tested, under 10 active; shares compounds with IDH1 R132H inh; inhibition of signal, % at 51.2 µM; Resorufin detection reagent fluorescence interference, cell-free;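 also: 0% = wells with normal resorufin and full inhibition = wells lacking resorufin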
IDH1 WT: wild-type IDH1 (human) inhibition counterscreen; Potency, µM (highest dose often 115 µM), for the others: at the highest dose activity change, negative = inhibition, most hits filed as inhibitors; WT IDH1 enzyme, NADPH diaphorase/resazurin fluorescence; shares compounds with IDH1 R132H inh; 9% of 750 active;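 also: potency is read from the fitted curve at half-maximal effect; 0% = full WT IDH1 enzyme control and full inhibition = no enzyme wells; nearly all actives have a fitted effect of over 55% in size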
Target sequence (O75874 whole entry, looked up): as the sequence (O75874 whole entry R132H, stated change not applied) above, with H132R counted along it
mIDH1 confirm: inhibits human mutant IDH1 enzyme in cherrypick confirmation; shares compounds with IDH1 R132H inh; IDH1 R132H enzyme, NADPH diaphorase/resazurin fluorescence; Potency, µM (titrated, usually from 76.6 µM), for inactives: at the top dose activity change, negative = inhibition, usual class: inhibitors; 83% of 750 active; also: potency is read from the fitted curve at half-maximal effect; nearly all actives have a fitted effect of over 50% in size
An asterisk follows results filed as active; [ ] = another dose, or the depositor's remark. In the library only some 1.7% were active in any assay of this set; here they are far more common. Unless noted, calls follow the shape of the dose curve; as a rule, active = well fitted curve in the direction sought with a large enough effect; inconclusive = small, poorly fitted or top-dose-only effect, or another doubt; inactive = no such curve, though single readings can be large; an effect the other way counts as inactive or inconclusive.

How did O=C(CCCC(=O)N(c1ccc2c(c1)OCCO2)C(C(=O)NC1CCCCC1)c1ccc(F)cc1)Nc1ccccn1 (centres undefined) do in these assays?
IDH1 R132H inh: 9.3µM*; TrxR1 inh-1: 3%; Anesthetic bind: -7%; GRP78 ERSR act: 7%; TrxR1 substrate: 4%; ALOX12 inh: -14%; IDH1 autofl: -8; IDH1 WT: 2%; mIDH1 confirm: 13µM*

How did COc1cc(C2C(C#N)=C(N)N(c3sc4c(c3C#N)CCCC4)C3=C2C(=O)CC(C)(C)C3)cc(OC)c1OC (centres undefined) do in these assays?
IDH1 R132H inh: inconclusive; TrxR1 inh-1: -10%; Anesthetic bind: -16%; GRP78 ERSR act: -6%; TrxR1 substrate: -6%; IDH1 autofl: 6; IDH1 WT: 7%; mIDH1 confirm: 7.9µM*

What do the screens show for `COc1ccc(C(=O)CNc2ccccc2CO)cc1`?
IDH1 R132H inh: 3%; TrxR1 inh-1: 16%[57.1 µM]; Anesthetic bind: -20%; GRP78 ERSR act: 11%; TrxR1 substrate: 10%[57.1 µM]; ALOX12 inh: 0%

Results for O=C(Cn1c(=O)c2c(ncn2Cc2ccccc2)n(Cc2ccccc2)c1=O)N1CCNC1=O ?
ALOX12 inh: -17%

How did CCOC(=O)C1=C(c2ccccc2)NC(SCC)=C(C#N)C1c1cccnc1 (centres undefined) do in these assays?
IDH1 R132H inh: inconclusive; TrxR1 inh-1: 4%[57.1 µM]; Anesthetic bind: -13%; GRP78 ERSR act: -7%; TrxR1 substrate: -4%[57.1 µM]; ALOX12 inh: -8%; IDH1 autofl: -1; IDH1 WT: 0%; mIDH1 confirm: 16µM*

What do the screens show for `COCCOC1CCN(C(=O)NCc2ccc(F)cc2)CC1`?
ALOX12 inh: 51%

How did COc1ccc(C=C(C#N)C(=O)c2ccccc2)cc1 do in these assays?
ALOX12 inh: 8%

How did CC(=O)Nc1ccc(C(=O)N2CCCC(c3cc(C(=O)NCc4ccc(F)cc4)no3)C2)cc1 (centres undefined) do in these assays?
GRP78 ERSR act: -1%; ALOX12 inh: 7%

Results for COc1ccccc1-n1cc(C(=O)c2cc(Br)ccc2O)cc(C#N)c1=O ?
ALOX12 inh: -22%

How did O=C(O)c1cccc(S(=O)(=O)N2CCN(C(c3ccccc3)c3ccccc3)CC2)c1 do in these assays?
IDH1 R132H inh: inconclusive; TrxR1 inh-1: -10%; Anesthetic bind: -11%; GRP78 ERSR act: -5%; TrxR1 substrate: -8%; ALOX12 inh: -6%; IDH1 autofl: 7; IDH1 WT: 5%; mIDH1 confirm: 32µM*

Results for CCc1ccc(OCCn2c(C3CC(=O)N(Cc4ccc(F)cc4)C3)nc3ccccc32)cc1 (centres undefined) ?
IDH1 R132H inh: inconclusive; TrxR1 inh-1: 8%; Anesthetic bind: -17%; GRP78 ERSR act: -7%; TrxR1 substrate: -5%; ALOX12 inh: 0%; IDH1 autofl: -4; IDH1 WT: -8%; mIDH1 confirm: inconclusive

How did COC(=O)C1=C(C)N(CCc2c[nH]c3ccccc23)C(=O)/C1=C\N(C)C do in these assays?
IDH1 R132H inh: 3%; TrxR1 inh-1: 10µM*; Anesthetic bind: -17%; GRP78 ERSR act: -3%; TrxR1 substrate: -9%; ALOX12 inh: inconclusive; GR counterassay: -1; TrxR1 inh-2: 9.5*; TrxR1 insulin: 36µM*; TrxR1 inh-3: 0.12µM*

What do the screens show for `Cc1cc(C)cc(N(C(=O)Cc2cccs2)C(C(=O)NC2CCCC2)c2ccc(C)o2)c1` (centres undefined)?
IDH1 R132H inh: 7.4µM*; TrxR1 inh-1: 6%; Anesthetic bind: 5%; GRP78 ERSR act: -4%; TrxR1 substrate: -3%[57.1 µM]; ALOX12 inh: 4%; IDH1 autofl: -8; IDH1 WT: 10%; mIDH1 confirm: 4µM*

How did Cc1ccc(NC(=O)CSC2=C(C#N)C(c3ccco3)C3=C(CC(C)(C)CC3=O)N2)cc1 (centres undefined) do in these assays?
IDH1 R132H inh: 52µM*; TrxR1 inh-1: 5%[57.1 µM]; Anesthetic bind: -4%; GRP78 ERSR act: 2%; TrxR1 substrate: 2%[57.1 µM]; ALOX12 inh: inconclusive; IDH1 autofl: 3; IDH1 WT: -6%; mIDH1 confirm: 28µM*

What do the screens show for `N=C1/C(=C\c2coc3ccccc3c2=O)C(=O)N=C2SC(c3ccncc3)=NN12`?
IDH1 R132H inh: inconclusive; TrxR1 inh-1: inconclusive; Anesthetic bind: -8%; GRP78 ERSR act: 2%; TrxR1 substrate: 18%[0.0914 µM]; ALOX12 inh: inconclusive

What do the screens show for `Cc1cc(C)n(-c2nc(N(c3ccccc3)c3ccccc3)nc(-n3nc(C)cc3C)n2)n1`?
IDH1 R132H inh: inconclusive; TrxR1 inh-1: 19%; Anesthetic bind: 7%; GRP78 ERSR act: 1%; TrxR1 substrate: 5%; IDH1 autofl: -1; IDH1 WT: 7%; mIDH1 confirm: 10µM*

What do the screens show for `COc1cc(-c2cc(C(=O)Nc3ccc(S(N)(=O)=O)cc3)c3ccccc3n2)cc(OC)c1OC`?
IDH1 R132H inh: inconclusive; TrxR1 inh-1: -1%; Anesthetic bind: -19%; GRP78 ERSR act: -8%; TrxR1 substrate: -8%; ALOX12 inh: -9%; IDH1 autofl: -1; IDH1 WT: 1%; mIDH1 confirm: inconclusive

How did CC(/C=C1\SC(=S)N(c2ccc(C(=O)O)cc2)C1=O)=C\c1ccccc1 do in these assays?
IDH1 R132H inh: 23µM*; TrxR1 inh-1: 9%; Anesthetic bind: -6%; GRP78 ERSR act: -7%; TrxR1 substrate: -1%; ALOX12 inh: 35µM*; IDH1 autofl: -4; IDH1 WT: 45µM*; mIDH1 confirm: 50µM*

Screening data: PubChem, National Center for Advancing Translational Sciences (NCATS)
